# Compound activity as filed in PubChem BioAssay.
# An excerpt weighted towards active compounds, which were near 18% of everything screened.
# VDR inh: inhibitors of human vitamin D receptor; Potency, µM, for the others: max response, negative = inhibition, hits mostly inhibitors; VDR-SRC2-3 peptide fluorescence polarization, 2 h; actives 0.93% (n = 400,000)
#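 VDR–SRC2-3 interaction, FP format. Cmpds 23 nl via pintool, brief spin, 2 h ambient incubation.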
# KAT2A inh: GCN5L2 (KAT2A) acetyltransferase inhibition. GCN5L2 HAT assay, ThioGlo1 CoA-SH fluorescence. Potency, µM (titrated, usually from 58.9 µM), inactives show at the top dose activity change, negative = inhibition, usual class: inhibitors. actives 0.21% (n = 390,000)
# Target sequence (Q92830 whole entry, looked up): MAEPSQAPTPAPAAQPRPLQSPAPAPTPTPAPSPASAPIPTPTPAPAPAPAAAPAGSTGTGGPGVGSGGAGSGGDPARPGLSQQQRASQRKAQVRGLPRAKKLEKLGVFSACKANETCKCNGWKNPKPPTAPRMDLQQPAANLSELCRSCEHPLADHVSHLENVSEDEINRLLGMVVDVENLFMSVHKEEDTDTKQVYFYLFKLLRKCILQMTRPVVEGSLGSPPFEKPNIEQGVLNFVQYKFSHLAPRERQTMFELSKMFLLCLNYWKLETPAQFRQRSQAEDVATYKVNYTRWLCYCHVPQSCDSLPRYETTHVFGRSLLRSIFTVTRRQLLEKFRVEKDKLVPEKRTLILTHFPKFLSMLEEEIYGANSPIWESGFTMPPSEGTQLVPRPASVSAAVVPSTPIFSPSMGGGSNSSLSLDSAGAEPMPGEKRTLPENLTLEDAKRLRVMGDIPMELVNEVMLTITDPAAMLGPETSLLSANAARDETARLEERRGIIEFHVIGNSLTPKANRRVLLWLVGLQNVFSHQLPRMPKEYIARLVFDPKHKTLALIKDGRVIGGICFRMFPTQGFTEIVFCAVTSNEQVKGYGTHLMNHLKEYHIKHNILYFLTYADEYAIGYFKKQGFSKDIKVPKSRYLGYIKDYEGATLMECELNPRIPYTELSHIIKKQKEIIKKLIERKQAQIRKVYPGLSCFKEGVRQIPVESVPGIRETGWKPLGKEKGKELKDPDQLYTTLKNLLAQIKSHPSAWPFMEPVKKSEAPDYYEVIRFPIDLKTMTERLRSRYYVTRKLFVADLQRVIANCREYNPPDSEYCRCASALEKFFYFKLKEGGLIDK
#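 Preincubate 20nM GCN5L2 with compound 15 min, RT → add 50uM ThioGlo1 + 75uM H3(1-25) + 70uM acetyl-CoA → read fluorescence 0 and 20 min. Primary qHTS; fluorescent artifacts likely.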
# PLK1 PBD inh: inhibitors of human PLK1 polo-box domain binding; AID 720504; Potency, µM, for the others: max response, negative = inhibition, usual class: inhibitors; Plk1 PBD binding of FITC phosphopeptide, fluorescence polarization; actives 2.8% (n = 360,000); note: series mostly up to about 57 µM; nearly all actives have a fitted effect of over 65% in size
# DT40 TDP1 no CPT: qHTS for Inhibitors of human tyrosyl-DNA phosphodiesterase 1 (TDP1): qHTS in cells in absence of CPT; actives 15% (n = 420,000); Potency, µM (top dose mostly 46.2 µM), inactives show top-dose activity change, negative = growth inhibition, usual class: inhibitors; DT40 Tdp1-/- hTDP1 cells, no CPT, ATP luminescence, 48 h; note: nearly all actives have a fitted effect of over 55% in size
#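 Chicken DT40 Tdp1-/- cells complemented with human TDP1, screened without camptothecin (DMSO vehicle only), 400 cells/well. Compounds pin-transferred, cells incubated at 37 °C for at least 48 hr. Growth read as ATP-dependent luminescence (CellTiter-Glo, 30 min at RT).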
# TDP1 block: blocks human tyrosyl-DNA phosphodiesterase 1; Q9NUW8; recombinant TDP1, AlphaScreen DNA substrate cleavage; Potency, µM (top dose mostly 130 µM), inactives show top-dose activity change, negative = inhibition, hits mostly inhibitors; actives 0.28% (n = 350,000); AID 485290; note: nearly all actives have a fitted effect of over 40% in size
#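 Recombinant E. coli-expressed Tdp1 (1 nM) preincubated with compound 15 min at RT, then 5'-biotin/3'-phosphotyrosine-FITC DNA substrate (15 nM) added for 5 min. AlphaScreen beads (10 ug/ml) added, 10 min RT; tyrosine-FITC cleavage read as signal loss.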
# DT40 TDP1 CPT: growth inhibition of DT40 Tdp1-/-;hTDP1 cells with camptothecin (screen for TDP1 inhibitors) | chicken DT40 Tdp1-/-;hTDP1 cells + 20 nM CPT, ATP luminescence, 48 h | Potency, µM (series often up to 46.2 µM), for inactives: top-dose activity change, negative = growth inhibition, usual class: inhibitors | actives 12% (n = 420,000) | AID 686979; note: nearly all actives have a fitted effect of over 55% in size
#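 Chicken DT40 Tdp1-/- cells stably complemented with human TDP1 were seeded at 400 cells/well in medium containing 20 nM camptothecin, exposed to pin-transferred compounds, and grown at 37 °C for at least 48 hr. Viability was read as ATP luminescence.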
# Active calls of the source: *; ? = inconclusive; . = not tested or not shown; [ ] = remark or other dose. Calls come from the whole dose curve; as a rule, active = well fitted curve in the direction sought with a large enough effect; inconclusive = small, poorly fitted or top-dose-only effect, or another doubt; inactive = no such curve, though single readings can be large; an effect the other way counts as inactive or inconclusive. % is set by controls: 0 for no effect and ±100 for the full control effect; potency is the fitted concentration of half-maximal effect.
SMILES,VDR inh,KAT2A inh,PLK1 PBD inh,DT40 TDP1 no CPT,TDP1 block,DT40 TDP1 CPT
Cc1c(C(=O)Nc2ccncc2)sc2nc(-c3ccc(F)cc3)cn12,-5%,-14%,-1%,5.2µM*,-4%,7.3µM*
Cc1cc(C)c(Cn2cnc3nc4c(cc3c2=O)CCCC4)c(C)c1,2%,1%,.,?,5%,-20%
COc1ccc(CC(=O)Nc2ccc(-c3cn4ccccc4n3)cc2)cc1,6%,-11%,-8%,?,2%,13µM*
Cc1ccc2c(Sc3ccc(Cl)cc3)c(C(=O)N3CCC(C)CC3)[nH]c2c1,1%,-1%,.,21µM*,9%,16µM*
CN1CCc2c(sc(/N=C/c3c[nH]c4ccccc34)c2C#N)C1,3%,-3%,-11%,?,.,?
O=C(Nc1cccc(Cl)c1N1CCCCC1)c1ccc2c(c1)OCCO2,-9%,-3%,-1%,21µM*,2%,?
O=C(/C=C/c1ccco1)NC(=S)Nc1cccc([N+](=O)[O-])c1,-14%,-24%,-24%,15µM*,-6%,?
O=C(Nc1ccc(N2CCN(C(=O)c3ccccc3)CC2)c(Cl)c1)c1ccc(Br)o1,-12%,-12%,-7%,21µM*,2%,23µM*
CCOC(=O)c1nc(C)nc(Sc2n[nH]c(-c3cc(C(F)(F)F)cc(C(F)(F)F)c3)n2)c1C,-5%,-15%,-13%,?,.,?
Cc1ccc([C@@H]2CC=C(C(=O)O)[C@H](c3cccc(Cl)c3)N2S(=O)(=O)c2ccccc2C)cc1,?,?,?,-9%,4%,0%
CC(C)CCNC(=O)Cn1cc(S(=O)(=O)Cc2ccc(F)cc2)c2ccccc21,8%,-25%,.,?,0%,26µM*
COc1cc(CCC(=O)Nc2cccc(C(F)(F)F)c2)cc(OC)c1OC,-11%,-1%,-10%,13µM*,-8%,?
CCc1nc2ccc(C(=O)N(C)CCN(C)C)cn2c1N(C)CCC(C)C,.,.,0%,?,.,5%
O=C(NCC1CC1)c1cccc2c1C(=O)c1ccc(-c3ccc(OC(F)(F)F)cc3)cc1S2(=O)=O,-15%,0%,-17%,23µM*,1%,13µM*
c1ccc(C(NCCNC(c2ccccc2)c2ccccc2)c2ccccc2)cc1,7%,-10%,0%,21µM*,10%,?
COc1ccc(OC)c(NC(=O)CSc2nc3nc(C)cc(C)n3n2)c1,-14%,-3%,3%,-8%,1%,2%
CC(=O)c1c(C)oc2ccc(N(C(=O)c3ccncc3)S(=O)(=O)c3ccc(C)cc3C)cc12,-8%,-15%,.,.,.,.
CC(C)C(Sc1nc(-c2ccccc2)cc(-c2ccccc2)c1C#N)C(=O)O (configuration not stated),-7%,?,19µM*,?,-1%,?
C[C@@H]1CC(=O)NN=C1c1ccc(NN=C(C#N)C#N)cc1,.,.,.,9.4µM*,.,11µM*
O=C(Nc1ccncc1)Nc1ccc(Cl)cc1Cl,-6%,-10%,-8%,?,2%[56.1 µM],18µM*
Cc1noc(C)c1-c1cc(NCc2cccs2)ncn1,?,-23%,.,-28%,.,?
Cc1ccc(NC(=O)c2c(O)c3ccccc3n(C)c2=O)nc1,8%,-2%,2%,21µM*,0%,?
COc1ccc(NC(=O)CN(C)C(=O)c2cc3c(s2)CCC3)cc1,4%,?,7.5µM*,-13%,1.3µM*,2%
Oc1ccc(Cl)c(CN2CCN(c3ncc(Cc4ccccc4)cn3)CC2)c1,.,.,-1%,18µM*,.,?
CN(C)c1ncc(CN2CCC(CO)(CCCc3ccccc3)CC2)s1,-2%,3%,-6%,?,1%,-23%
SMILES,VDR inh,KAT2A inh,PLK1 PBD inh,DT40 TDP1 no CPT,TDP1 block,DT40 TDP1 CPT
COc1cccc([C@@H]2Oc3ccc(Br)cc3C(=O)[C@H]2OC(=O)Nc2ccc(C)c(Br)c2)c1,-12%,.,.,.,9%,.
CCN(c1ccccc1)S(=O)(=O)c1cccc(C(=O)N(C)CC(=O)Nc2ccc(F)c(F)c2F)c1,-3%,.,-4%,18µM*,.,15µM*
CSc1cccc(NC(=S)N(CCCN2CCCC2)Cc2cccn2Cc2ccc(Cl)cc2)c1,5%,-2%,-16%,9.2µM*,8%,?
Cc1nc2ccccc2c(=O)n1NC(=O)c1ccc(Cl)c(Cl)c1,-10%,-9%,-5%,-20%,.,-4%
COc1ccc(C(=O)Nc2ccc(S(=O)(=O)Nc3cnc4ccccc4n3)cc2)cc1,9%,-7%,-16%,?,.,?
CCCNC(=O)OC[C@@H]1O[C@H](CCO/N=C2\c3cc(OC)ccc3O[C@H](c3cccc(OC)c3)[C@H]2O)C=C[C@@H]1Oc1ccc(OC)cc1,.,.,.,.,7%[21 µM],.
CC(C)(C)c1ccc(OCC(O)CN2CCOCC2)cc1 (configuration not stated),-13%,.,4%,?,.,-11%
Cc1nnc(C)c2c(C)n(-c3ccc(Cl)c(N)c3)c(C)c12,2%,-2%,-20%,?,.,?
c1ccc(-c2cccc(-c3ccccn3)n2)nc1,-2%,-7%,0%,3.7µM*,8%,2.1µM*
CCN(C(=O)c1ccc(Cl)cc1[N+](=O)[O-])c1ccccc1C,18%,0%,-3%,15µM*,-5%,16µM*
COc1cccc(-c2cnc3c(NC(C)=O)cc(-c4cccc(C(=O)N(C)C)c4)cn23)c1,.,.,-3%,?,.,?
N#Cc1cn(-c2cccc(C(F)(F)F)c2)c(=O)[nH]c1=O,-9%,17%,1%,-4%,.,8%
CC(=O)N1CCc2ccc(S(=O)(=O)N3CCc4ccccc43)cc21,-15%,5%,2%,5.2µM*,8%,21µM*
CCCn1c2ccccc2c2cnn(CC(=O)NC3CCN(Cc4ccccc4)CC3)c(=O)c21,-17%,1%,?,?,2%,16µM*
COc1ccc(C)cc1N(CC(=O)Nc1cccc(N(C)S(C)(=O)=O)c1)S(C)(=O)=O,-22%,1%,?,?,2%,21µM*
